Here are results for 16 molecules from PubChem BioAssay (NCI).

Among the test systems are T-47D breast; BT-549 breast; MDA-MB-435 melanoma; SW-620 colon; MCF7 breast; HCT-116 colon; HCC-2998 colon; KM12 colon.
Common to all, as to assay: NCI-60 one-dose screen, 48 h (100 = growth as untreated, 0 = no growth, -100 = all killed)
Holding throughout (details): 10 µM unless noted

Compounds without any hit were thinned out: in the full panel of roughly 83,000, 20% have a hit.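 Results are percent growth after 48 hours of single-concentration exposure. 100 means growth as in untreated cells, lower positive values show inhibition; negative values down to -100 show cell death.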 Values without a mark were called inactive. The source made the active and inactive calls. Rule for the calls: active = growth percent below 10; inactive = the rest.

Take `COc1c(B(O)O)cccc1-c1cc(C)c2c(ccc3[nH]ncc32)n1`: the growth was 84.1% with T-47D breast; 23.1% in the assay with BT-549 breast; 92% with MDA-MB-435 melanoma; 63.5% in the assay on SW-620 colon; 71.8% in the assay with MCF7 breast; 41.7% in the assay on HCT-116 colon. Besides, the values for the growth in the assay on HCC-2998 colon and in the assay with KM12 colon were 105% and 83.1%, respectively.

As to `Cn1ccnc1C(=O)/C=C/c1ccc(CC(=O)Nc2cc(C(F)(F)F)cc(C(F)(F)F)c2)cc1`, the growth in the assay on T-47D breast is 52.1%; with BT-549 breast it was 80.3%; in the assay with MDA-MB-435 melanoma, 68.5%; in the assay on SW-620 colon, 70.5%; with MCF7 breast, 30.8%; in the assay on HCT-116 colon, 51.6%. The growth in the assay on HCC-2998 colon was 83.6%; with KM12 colon it was 63%.

With `Cc1ccc(Nn2c(SCC(=O)Nc3nc(-c4ccccc4)cs3)nc(C)c2C)cc1`, the growth with T-47D breast was -2.45% (active); in the assay on BT-549 breast, 63.5%; in the assay on MDA-MB-435 melanoma it was 76.7%; in the assay on SW-620 colon, 98.8%; with MCF7 breast it was 28.5%; in the assay with HCT-116 colon, 40.2%. The growth is 92% in the assay with HCC-2998 colon and 82.9% with KM12 colon.

Take `CCOc1ccccc1Cn1ccnc1CCc1c(Cl)c(O)cc(O)c1C(=O)OC`: the growth is 92.4% in the assay with T-47D breast; 98.8% in the assay with BT-549 breast; 110% in the assay with MDA-MB-435 melanoma; 104% in the assay with SW-620 colon; 91.7% in the assay with MCF7 breast; 89.3% in the assay on HCT-116 colon. The growth in the assay on HCC-2998 colon was 97.8%; in the assay with KM12 colon, 98.4%.

With `N#Cc1c(-c2ccc(Cl)cc2)nc(NN2C(=O)c3ccccc3C2=O)nc1N1CCOCC1`, the growth in the assay with T-47D breast was 94.7%; with BT-549 breast, 112%; with MDA-MB-435 melanoma, 106%; with SW-620 colon, 98.8%; in the assay with MCF7 breast it was 101%; with HCT-116 colon, 99.5%. Also, the growth with HCC-2998 colon was 111%; with KM12 colon, 107%.

As to `COc1cc(NS(=O)(=O)c2ccc(-c3cnc(C4CC4)o3)cc2)ccc1F`, the growth in the assay on T-47D breast is 33.6%; in the assay with BT-549 breast, 44.6%; in the assay on MDA-MB-435 melanoma it was -21.3% (active); with SW-620 colon, 18%; in the assay with MCF7 breast, 12.7%; in the assay with HCT-116 colon, 20.9%. In addition, the figures for the growth in the assay on HCC-2998 colon and in the assay with KM12 colon were 38.4% and 20.7%, respectively.

`CN1CCN(C(=O)c2ccc(NC(=O)c3cc4c(nn3)NCCN4Cc3cc(Cl)ccc3Cl)cc2)CC1`: the growth with T-47D breast is 97.3%; in the assay with BT-549 breast, 60.1%; in the assay with MDA-MB-435 melanoma, 61.4%; in the assay with SW-620 colon, 50.6%; in the assay with MCF7 breast, 46%; with HCT-116 colon, 32%. The results for the growth in the assay on HCC-2998 colon and with KM12 colon were 99.8% and 21.7%, respectively.

Turning to `O=C(CSc1nc2ccc([N+](=O)[O-])cc2[nH]1)Nc1ccc([N+](=O)[O-])cc1`, the growth was 3.64% (active) in the assay with T-47D breast; 7.77% (active) in the assay with BT-549 breast; 14.3% in the assay on MDA-MB-435 melanoma; 31.9% in the assay on SW-620 colon; 16% with MCF7 breast; 9.88% (active) with HCT-116 colon. Besides, the growth in the assay with HCC-2998 colon was 31.1%; in the assay with KM12 colon it was 21.8%.

As for `CCOC(=O)Cc1cnc(N/N=C(\C)c2cc3ccccc3o2)s1`, the growth was 70.5% with T-47D breast; 109% in the assay on BT-549 breast; 108% in the assay on MDA-MB-435 melanoma; 96.9% with SW-620 colon; 81.3% in the assay on MCF7 breast; 96.4% in the assay with HCT-116 colon. The values for the growth in the assay on HCC-2998 colon and in the assay on KM12 colon were 105% and 96.3%, respectively.

For `N#CSCC1CC(O)(c2ccccc2)CC(c2ccc(F)cc2)O1` (stereo not drawn), the growth with T-47D breast was 12.5%; with BT-549 breast, -9.66% (active); in the assay on MDA-MB-435 melanoma, 0.665% (active); in the assay on SW-620 colon it was -58.8% (active); with MCF7 breast, -17% (active); in the assay on HCT-116 colon, -60.4% (active). Moreover, the growth with HCC-2998 colon was 72%; in the assay with KM12 colon, -49.3% (active).

Consider `NC(=O)c1ccc(-c2c3ccccc3cc3c2ccc2ccccc23)cc1`, for which the growth with T-47D breast was 60.4%; in the assay with BT-549 breast it was 29.1%; in the assay on MDA-MB-435 melanoma it was 0.545% (active); with SW-620 colon it was 17.1%; in the assay with MCF7 breast, 17.7%; in the assay on HCT-116 colon, 33.4%. In addition, the growth is 60% in the assay with HCC-2998 colon and 3.27% (active) with KM12 colon.

In the case of `CC(=O)N1N=C(c2ccc(C(F)(F)F)c(F)c2)CC1c1[nH]c(C)c(C(=O)NCC(F)(F)F)c1C` (stereo not drawn), the growth in the assay on T-47D breast is 43.5%; in the assay with BT-549 breast it was 89.9%; in the assay on MDA-MB-435 melanoma it was 76.7%; in the assay with SW-620 colon it was 94.3%; with MCF7 breast it was 73.6%; in the assay on HCT-116 colon, 34%. Further, the growth was 72.1% with HCC-2998 colon and 60.2% with KM12 colon.

For `C=CC(=O)N1CCN(c2cccc(Oc3nccc(Nc4nnc(-c5ccc(Br)cc5)s4)n3)c2)CC1`, the growth with T-47D breast was 63.6%; with BT-549 breast, 67.1%; in the assay on MDA-MB-435 melanoma, -5.55% (active); in the assay on SW-620 colon, 35.2%; in the assay with MCF7 breast, 35.9%; with HCT-116 colon, 58.4%. Besides, the growth with HCC-2998 colon is 89.9%; in the assay with KM12 colon it was 43.8%.

As to `COc1cc(OC)c(/C=C/C(=O)c2c(OC)cccc2OC)c(OC)c1`, the growth in the assay on T-47D breast is 30.1%; in the assay with BT-549 breast, 7.43% (active); in the assay on MDA-MB-435 melanoma, -22% (active); in the assay on SW-620 colon, 17.7%; in the assay on MCF7 breast, 25.1%; in the assay with HCT-116 colon it was 9.06% (active). The growth in the assay with HCC-2998 colon was 0.761% (active); in the assay with KM12 colon it was 8.59% (active).

`COc1ccc(C(=O)Nc2cccc(-c3cc(=O)c4c(OC)c(OC)c(OC)cc4o3)c2)cc1`: the growth was 45% with T-47D breast; 51.4% in the assay on BT-549 breast; 69.6% in the assay with MDA-MB-435 melanoma; 88% with SW-620 colon; 66.5% with MCF7 breast; 47.8% with HCT-116 colon. For the same molecule, the growth with HCC-2998 colon is 70.3%; in the assay with KM12 colon, 46.3%.

Take `C#CCOC(=O)/C=C/c1cn(-c2ccccc2)nc1-c1ccc(OC)cc1`: the growth with T-47D breast was 88.3%; with BT-549 breast, 108%; in the assay with MDA-MB-435 melanoma, 107%; in the assay on SW-620 colon it was 112%; with MCF7 breast, 79.1%; with HCT-116 colon it was 74.8%. Besides, the growth in the assay on HCC-2998 colon was 105%; with KM12 colon it was 96.9%.
